In PubChem BioAssay one finds composite z-score, z-score and composite Z-score data, which are given here for four compounds.

The structures appear in SMILES notation. Values joined by “and” are separate entries in the source; they are usually repeats but may differ in a detail not shown here. Equal entries are not always repeated. Active and inactive are the calls of the source.

The subject of experiment [1] is Human papillomavirus type 1a protein E7 (residues 44-93). The experiment can be described thus: small molecules binding HPV E7 44-93 – biochemical, small-molecule microarray, residues 44-93, 635 nm fluorescence, primary screen (AID 1108).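 Further: E7 fragment applied at 1 µg/mL in TBST for 1 h at 4 C; score combines spot fluorescence with its signal to noise ratio.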 Conditions: fluorescence 635 nm, higher = more signal.
A short description of experiment [2]: hepatitis C replication reporter changes, two-sided – Huh7 cells, luciferase reporter, HCV replication inhibitor project, primary screen (AID 1109).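 Further: huh7 hepatoma cells harbouring a luciferase neomycin HCV replicon reporter; luciferase luminescence as measure of HCV replicon replication; test concentration not given here.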 Conditions: Huh7 HCV replicon luciferase reporter, 48 h; higher = more signal.
The target of experiment [3] is Left-right determination factor 2 (Homo sapiens) (UniProt O00292). Put plainly: small molecules binding LEFTY2 protein – biochemical, small-molecule microarray, 635 nm fluorescence scan, primary screen (AID 1110). Particulars: higher = more signal.
Experiment [4] concerns the target Calmodulin-1 (Homo sapiens) (UniProt P0DP23). The experiment can be described thus: small molecules binding calmodulin-1 with EGTA – biochemical, small-molecule microarray, Cy5-labelled CALM1, profiling panel (AID 1111).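 Further: labelled calmodulin applied in Tris saline Tween buffer holding calcium plus EGTA and DTT.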 Particulars: Cy5-CALM1 binding fluorescence, higher = more signal.
The target is the same in experiment [5]. Put plainly: small molecules binding Ca-loaded calmodulin-1 – biochemical, small-molecule microarray, Cy5-labelled CALM1, plus calcium, artefact control for SMM control-protein annotation, profiling panel (AID 1112).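 Further: score merges spot fluorescence with signal to noise from triplicate slides.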 Conditions: Cy5-CALM1 binding fluorescence, higher = more signal.
A short description of experiment [6]: probe aWnt5a binding to arrayed compounds – biochemical, biotinylated probe, 635/667 nm fluorescence, primary screen (AID 1113).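 Further: score merges 667 nm fluorescence intensity with signal-to-noise per printed feature.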 Conditions: small-molecule microarray, higher = more signal.
Experiment [7] is described as follows: probe aShh binding to arrayed compounds – biochemical, biotinylated probe, 635/667 nm fluorescence, primary screen (AID 1114).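 Further: probe is biotin-labelled aShh protein from a stem cell growth factor screen; measures binding of labelled protein to compounds printed on the slide; score merges feature fluorescence at 667 nm with signal-to-noise.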 Particulars: small-molecule microarray, higher = more signal.
Experiment [8] is described as follows: probe aNog binding to arrayed compounds – biochemical, biotinylated probe, 635/667 nm fluorescence, primary screen (AID 1115).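 Further: probe is biotinylated aNog protein used at 0.15 µg/mL for 1 h at 4 C; z-score combines 667 nm fluorescence of each spot with its signal to noise.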 Conditions: small-molecule microarray, higher = more signal.
Experiment [9] deals with Torsin-1A-interacting protein 1 (Homo sapiens) (UniProt Q5JTV8). The experiment can be described thus: compound microarray binding of lysate hLAP1 – cell lysate, small-molecule microarray, COS7 lysate, 635/667 nm fluorescence, primary screen (AID 1116). Particulars: 635 nm fluorescence, higher = more signal.
The target in experiment [10] is Alpha-bungarotoxin (Bungarus multicinctus) (UniProt P60615). The experiment can be described thus: compounds binding labelled alpha-BTX control protein – biochemical, small-molecule microarray, Alexa647 label, 635/667 nm fluorescence, artefact control for SMM control protein annotation, profiling panel (AID 1117). Particulars: alpha-BTX-A647 binding fluorescence, higher = more signal.

In another experiment the target is Albumin (Bos taurus) (UniProt P02769). Put plainly: compounds binding labelled BSA control protein – biochemical, small-molecule microarray, Alexa647 label, 635/667 nm fluorescence, artefact control for SMM control protein annotation, profiling panel (AID 1118).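 Further: score merges 667 nm emission intensity and signal-to-noise per printed compound spot.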 Particulars: BSA-A647 binding, fluorescence 635 nm, higher = more signal.
Experiment [11] is described as follows: probe aXIP binding to arrayed compounds – biochemical, NeuroSMM set, 635/667 nm fluorescence, primary screen (AID 1119).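 Further: probe is the protein aXip251-270 applied at 1 µg/mL to compound-printed slides; binding of probe to printed compounds measured as 667 nm fluorescence plus signal to noise.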 Conditions: small-molecule microarray, higher = more signal, called active from +8 up or from −8 down.
A short description of experiment [12]: probe aNOTCH3 binding on compound microarray – biochemical, small-molecule microarray, 635/667 nm fluorescence, primary screen (AID 1120).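 Further: probe is a biotin-tagged antibody raised against NOTCH3 rather than NOTCH3 protein; score merges spot fluorescence near 667 nm with spot signal to noise.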 Particulars: higher = more signal.
Experiment [13] can be described thus: probe aNOTCH2 binding on compound microarray – biochemical, small-molecule microarray, 635/667 nm fluorescence, primary screen (AID 1121).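 Further: score merges feature fluorescence read at 667 nm with its signal to noise.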 Particulars: higher = more signal.
The target in experiment [14] is Carbonic anhydrase 2 (Homo sapiens) (UniProt P00918). The experiment can be described thus: compounds binding carbonic anhydrase 2 – biochemical, small-molecule microarray, Alexa647-labelled CAII, profiling panel (AID 1122). Particulars: CAII-A647 binding fluorescence, higher = more signal.
Experiment [15] is described as follows: COS7 lysate on small-molecule microarray, probe aHis, 635 nm (AID 1123).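 Further: z-score combines 667nm fluorescence intensity with signal-to-noise per printed compound spot.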 Particulars: COS7 cell lysate, fluorescence, higher = more signal.
Experiment [16] in a line: probe aLAP1 signal on lysate-treated microarray – cell lysate, small-molecule microarray, COS7 lysate, primary screen (AID 1124).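 Further: lysate comes from COS7 cells expressing LAP1 and is applied at 0.3 µg/mL; score merges spot fluorescence near 667 nm with signal-to-noise over triplicate slides.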 Particulars: probe aLAP1, fluorescence, higher = more signal.
Another experiment concerns Sam68 (KHDRBS1). The experiment can be described thus: compounds binding KHDRBS1 protein – biochemical, small-molecule microarray, 635 nm fluorescence, primary screen (AID 1125).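 Further: score merges 667 nm channel intensity with signal to noise over triplicate slides.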 Particulars: higher = more signal.
In experiment [17] the test system is Chordin-like protein 2 (CHRDL2). The experiment can be described thus: compounds binding chordin-like 2 – biochemical, small-molecule microarray, 635 nm fluorescence, primary screen (AID 1126).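 Further: printed compound slides probed with Chrdl2 protein at 4 µg/mL for 1 h at 4 C; score merges 667 nm emission intensity with signal to noise over three replicate slides.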 Conditions: fluorescence 635 nm, higher = more signal.
In experiment [18] the target is Concanavalin-A (Canavalia ensiformis) (UniProt P02866). Put plainly: compounds binding concanavalin A lectin – biochemical, small-molecule microarray, Alexa647 label, 635 nm, artefact control for SMM control protein annotation, primary screen (AID 1127).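 Further: z combines 667 nm emission intensity with signal-to-noise across three replicate slides.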 Particulars: ConA-A647 binding fluorescence, higher = more signal.
Sequence of Concanavalin-A (Canavalia ensiformis) (P02866 whole entry, looked up): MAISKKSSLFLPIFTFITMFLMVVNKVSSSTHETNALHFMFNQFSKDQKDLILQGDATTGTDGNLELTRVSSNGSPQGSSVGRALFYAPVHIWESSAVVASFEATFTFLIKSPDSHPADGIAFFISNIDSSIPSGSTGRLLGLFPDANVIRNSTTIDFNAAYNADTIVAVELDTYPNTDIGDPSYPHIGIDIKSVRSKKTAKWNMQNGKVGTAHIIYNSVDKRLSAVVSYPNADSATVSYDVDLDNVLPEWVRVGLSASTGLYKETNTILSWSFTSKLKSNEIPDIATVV

Sequence of Albumin (Bos taurus) (P02769 whole entry, looked up): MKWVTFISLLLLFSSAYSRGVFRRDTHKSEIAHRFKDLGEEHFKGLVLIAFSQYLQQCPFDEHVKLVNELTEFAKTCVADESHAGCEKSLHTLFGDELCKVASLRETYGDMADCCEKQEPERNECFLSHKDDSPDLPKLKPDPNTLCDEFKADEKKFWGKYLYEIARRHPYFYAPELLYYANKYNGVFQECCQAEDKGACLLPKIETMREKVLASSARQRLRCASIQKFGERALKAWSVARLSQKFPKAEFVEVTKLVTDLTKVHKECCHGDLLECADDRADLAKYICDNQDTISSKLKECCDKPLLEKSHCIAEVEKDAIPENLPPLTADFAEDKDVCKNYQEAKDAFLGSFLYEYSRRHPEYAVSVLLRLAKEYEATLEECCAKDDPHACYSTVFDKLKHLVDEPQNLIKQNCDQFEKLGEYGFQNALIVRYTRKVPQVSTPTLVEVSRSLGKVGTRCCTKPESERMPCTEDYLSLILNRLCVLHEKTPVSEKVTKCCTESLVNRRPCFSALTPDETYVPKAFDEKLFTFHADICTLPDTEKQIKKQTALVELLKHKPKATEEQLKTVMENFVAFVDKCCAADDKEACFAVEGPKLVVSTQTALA
Sequence of Alpha-bungarotoxin (Bungarus multicinctus) (P60615 whole entry, looked up): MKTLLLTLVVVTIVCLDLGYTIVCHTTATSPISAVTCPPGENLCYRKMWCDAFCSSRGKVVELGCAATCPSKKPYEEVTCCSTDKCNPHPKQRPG
Sequence of Torsin-1A-interacting protein 1 (Homo sapiens) (Q5JTV8 whole entry, looked up): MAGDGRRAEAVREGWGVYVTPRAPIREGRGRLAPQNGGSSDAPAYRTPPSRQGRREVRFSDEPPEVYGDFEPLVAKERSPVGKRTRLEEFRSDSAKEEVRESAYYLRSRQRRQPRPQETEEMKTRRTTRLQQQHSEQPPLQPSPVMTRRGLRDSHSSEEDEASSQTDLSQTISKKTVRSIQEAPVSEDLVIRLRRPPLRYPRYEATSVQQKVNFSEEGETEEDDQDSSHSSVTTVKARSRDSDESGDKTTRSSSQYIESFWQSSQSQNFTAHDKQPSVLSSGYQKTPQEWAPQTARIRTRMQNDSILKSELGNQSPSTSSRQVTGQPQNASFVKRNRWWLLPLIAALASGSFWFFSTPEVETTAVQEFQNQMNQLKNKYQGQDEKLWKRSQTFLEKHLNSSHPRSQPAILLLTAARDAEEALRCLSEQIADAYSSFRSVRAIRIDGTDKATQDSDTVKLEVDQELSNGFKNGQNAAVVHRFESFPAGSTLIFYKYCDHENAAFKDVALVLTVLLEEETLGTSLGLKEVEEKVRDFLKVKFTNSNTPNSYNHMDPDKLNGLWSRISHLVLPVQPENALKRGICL
Sequence of Left-right determination factor 2 (Homo sapiens) (O00292 whole entry, looked up): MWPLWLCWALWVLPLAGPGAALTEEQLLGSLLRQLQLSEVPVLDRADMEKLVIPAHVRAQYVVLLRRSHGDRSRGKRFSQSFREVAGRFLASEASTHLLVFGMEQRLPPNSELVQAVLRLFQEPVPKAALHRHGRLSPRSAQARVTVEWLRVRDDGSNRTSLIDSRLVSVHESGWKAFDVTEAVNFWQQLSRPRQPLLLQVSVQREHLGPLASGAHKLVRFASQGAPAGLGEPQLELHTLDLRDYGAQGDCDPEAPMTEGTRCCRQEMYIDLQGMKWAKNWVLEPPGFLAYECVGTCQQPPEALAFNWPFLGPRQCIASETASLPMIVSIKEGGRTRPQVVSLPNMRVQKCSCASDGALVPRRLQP

For `C#CCN1C(/C=C/c2ccccc2)C(=O)OC[C@H]1c1ccccc1` (stereo not given in full), the composite z-score in [1] is 0.267 and 0.514; in [3], 0.673 and 0.247; in experiment [4] it was -0.451 and -0.295; in [5], -0.545 and -0.383; in [6], -0.0033 and -0.0607; in [7] it was 0.0328 and -0.138. Further, the composite z-score was -0.115 and -0.385 in experiment [8]; 0.341 and -0.35 in [9]; 0.348 and -0.144 in [10]; -0.147 and 0.723 with Albumin (Bos taurus); -0.0766 and 0.228 in experiment [12]; -0.181 and -0.101 in experiment [13]. In addition, the composite z-score was -0.114 and 0.493 in experiment [14]; 0.096 and 0.45 in [15]; -0.317 and 0.0886 in [16]; 0.224 and 0.889 in the experiment with Sam68 (KHDRBS1); 0.852 and -0.0756 in experiment [17]; -0.243 and 0.199 in experiment [18]. Further, the z-score in experiment [2] was -1 and -2.09. For the same compound, in [11], the composite Z-score is -0.0965 (inactive) and 0.733 (inactive).

For `C=CCN(C(=O)C1N(CCCCCCO)C(=O)C2C(C(=O)O)C3C=CC21O3)C(C)(C)C` (stereo not given), the composite z-score was -1.46 and -0.783 in experiment [1]; -3.98 and -3.63 in [3]; -0.332 and -0.397 in [4]; 0.915 and 0.825 in experiment [5]; -0.348 and -0.364 in experiment [6]; -0.221 and -0.123 in [7]. In addition, the composite z-score in [8] is -0.176 and 0.338; in [9], -1.85 and -0.489; in experiment [10] it was -1.42 and -1.95; with Albumin (Bos taurus) it was -0.171 and -1.11; in experiment [12] it was -0.695 and -0.55; in [13] it was -0.217 and -0.192. For the same compound, the composite z-score in [14] is 0.987 and 0.958; in experiment [15], -0.712 and 0.0575; in experiment [16] it was -0.729 and -0.646; with Sam68 (KHDRBS1) it was -1.73 and -0.275; in experiment [17], -4.11 and -4.07; in experiment [18], -0.974 and -2.94. Moreover, the z-score in experiment [2] is 0.31 and -0.387. Also, the composite Z-score in [11] is 0.148 (inactive) and -0.707 (inactive).

On to `COc1ccc(O[C@H]2C=C[C@@H](c3ccccc3)O[C@@H]2COC(=O)CCC(C)=NO[C@H](C)c2cn([C@H](CO)Cc3ccccc3)nn2)cc1`, for which the composite z-score in experiment [1] was -0.0009 and -0.0146; in [3], 0.195 and 0.439; in experiment [4], -0.223 and -0.233; in experiment [5], -0.232 and -0.239; in [6] it was -0.132 and 0.205; in experiment [7], -0.0553 and -0.129. Further, the composite z-score is -0.0827 and 0.96 in experiment [8]; 0.14 and 0.392 in [9]; 0.211 and 0.231 in experiment [10]; 0.683 and 0.0567 with Albumin (Bos taurus); 0.0886 and -0.295 in experiment [12]; -0.318 and -0.0611 in [13]. Also, the composite z-score in [14] is -0.11 and -0.114; in [15] it was 0.167 and -0.0458; in experiment [16], -0.226 and -0.0278; with Sam68 (KHDRBS1), 0.492 and -0.005; in experiment [17] it was 0.0011 and 0.593; in [18], -0.0163 and -0.0252. For the same compound, the z-score in experiment [2] is -1.99 and -2.59. For the same compound, the composite Z-score in experiment [11] was 0.0335 (inactive) and 0.232 (inactive).

For the compound `CC(C)CCN1CCc2nc(-c3ccccc3)c3c(c2C1)CO[C@@H](C)C3`, the composite z-score in experiment [1] was 1.35; in experiment [3], 0.457; in experiment [4], -0.083; in experiment [5] it was -0.399; in experiment [6], -0.0944; in experiment [7], -0.138. In addition, the composite z-score in experiment [8] is -0.036; in [9], 0.565; in experiment [10] it was 0.416; in the experiment with Albumin (Bos taurus), 0.69; in [12], -0.0362; in [13], -0.16. The composite z-score in experiment [14] is 0.15; in experiment [15], 0.463; in experiment [16] it was -0.616; with Sam68 (KHDRBS1), 1.06; in experiment [17], 0.656; in [18], 0.263. Also, the z-score in experiment [2] was -0.952. Moreover, the composite Z-score in experiment [11] was -0.835 (inactive).
